Test results published in PubChem BioAssay (EPA / NIEHS).
Results filed as inconclusive are left out. The source made the active and inactive calls. Rule for the calls: active = hit-call score of the fitted dose curve at least 0.9, where 1 is the maximum; inconclusive = response in the unintended direction; inactive = score below 0.9.

target: Retinoic acid receptor RXR-alpha (Homo sapiens) (UniProt P19793); test: OT_NURR1_NURR1RXRa_0480: Odyssey Thera (OT) 8-hour HEK293T Protein Complementation Assay for Nurr1/retinoid X receptor (RXR) (AID 2283385)
Sequence (P19793 whole entry, looked up, the tested form may be a part): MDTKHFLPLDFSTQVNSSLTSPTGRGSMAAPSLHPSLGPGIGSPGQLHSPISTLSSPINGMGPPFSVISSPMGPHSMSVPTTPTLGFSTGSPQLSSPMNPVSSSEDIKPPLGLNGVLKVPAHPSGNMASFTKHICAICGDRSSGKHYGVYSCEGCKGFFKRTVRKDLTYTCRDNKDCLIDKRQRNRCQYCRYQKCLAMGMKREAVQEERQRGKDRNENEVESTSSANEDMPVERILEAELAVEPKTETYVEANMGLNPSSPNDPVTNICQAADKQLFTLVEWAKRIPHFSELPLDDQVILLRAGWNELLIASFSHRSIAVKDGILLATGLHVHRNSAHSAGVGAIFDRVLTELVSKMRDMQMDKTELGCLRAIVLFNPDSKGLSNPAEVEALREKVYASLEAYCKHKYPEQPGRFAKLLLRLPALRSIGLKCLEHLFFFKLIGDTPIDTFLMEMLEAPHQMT
In short: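 Gain in fluorescent complementation signal over DMSO, measured 8 hours after chemical dosing of human kidney HEK293T cells, indicated enhanced Nurr1–RXRα association.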

How did the AC50 turn out when CC1CC(OC(=O)c2ccccc2O)CC(C)(C)C1 (centres undefined) was run?
Its AC50 is 92.8 µM (active).

How did the outcome turn out when CCCC1CCC(=O)O1 (centres undefined) was run?
The outcome was “inactive”.

With CC(C)=CCCC(C)=CCCC(C)=CCO as the molecule, how does the outcome read?
Its outcome is “inactive”.

For CCCCOCCOCCOCCOCCO, which outcome is on record?
Its outcome is “inactive”.

For CCCCCOC(=O)CCC, which outcome is on record?
Its outcome is “inactive”.

With CSc1nc(NC2CC2)nc(NC(C)(C)C)n1 as the molecule, how does the outcome read?
Its outcome is “inactive”.

Which outcome does the source give for C=O here?
Its outcome is “inactive”.

For CC(C)=CCCC(C)CC=O (centres undefined), which outcome is on record?
The outcome was “inactive”.

How did the outcome turn out when CCCC/C=C\CCCCCCCCCC=O was run?
The outcome was “inactive”.

NCCCN1CCOCC1 was tested. Which outcome did it give?
Its outcome is “inactive”.

CC1COc2ccccc2N1C(=O)C(Cl)Cl (centres undefined) was tested. Which outcome did it give?
The outcome was “inactive”.

How did the outcome turn out when C=CC[N+](C)(C)CC=C was run?
Its outcome is “inactive”.

Which outcome does the source give for O=C(O)c1ccc([N+](=O)[O-])cc1 here?
Its outcome is “inactive”.

For c1ccc(CCCc2ccccn2)cc1, which outcome is on record?
The outcome was “inactive”.

Which outcome does the source give for CC(C)c1cccc(O)c1 here?
Its outcome is “inactive”.

CCCCCCCCCCCCCOS(=O)(=O)O was tested. Which AC50 did it give?
Its AC50 is 78.4 µM (active).

O=Nc1ccc(Nc2ccccc2)cc1 was tested. Which AC50 did it give?
Its AC50 is 0.707 µM (active).

For C=CCOc1nc(OCC=C)nc(OCC=C)n1, which outcome is on record?
Its outcome is “inactive”.

With O=c1cc(-c2ccccc2)oc2cc(O)cc(O)c12 as the molecule, how does the outcome read?
The outcome was “inactive”.

Which AC50 does the source give for CCCCC(CC)COC(=O)/C=C\C(=O)OCC(CC)CCCC (centres undefined) here?
The AC50 was 7.85 µM (active).

With O=C(Cl)c1cccc(C(=O)Cl)c1 as the molecule, how does the outcome read?
Its outcome is “inactive”.

Which outcome does the source give for CCCCC[Si](OCC)(OCC)OCC here?
The outcome was “inactive”.

For C=CC(C)(O)CCC=C(C)CCC=C(C)C (centres undefined), which outcome is on record?
The outcome was “inactive”.

How did the outcome turn out when NCCCCCCN was run?
The outcome was “inactive”.

For C=C(C)C(=O)O, which outcome is on record?
The outcome was “inactive”.

target: Retinoic acid receptor RXR-alpha (Homo sapiens) (UniProt P19793); test: OT_NURR1_NURR1RXRa_1440: Odyssey Thera (OT) 24-hour HEK293T Protein Complementation Assay for Nurr1/retinoid X receptor (RXR) (AID 2283386)
In short: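 Cell-based binding reporter: HEK293T cells, 24 h exposure, fluorescence-detected fragment complementation, DMSO as baseline.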

How did the outcome turn out when CCCCOCCOCCOCCOCCO was run?
The outcome was “inactive”.

How did the outcome turn out when C=O was run?
Its outcome is “inactive”.

Which outcome does the source give for C=CC[N+](C)(C)CC=C here?
The outcome was “inactive”.

With NCCNCCN as the molecule, how does the outcome read?
The outcome was “inactive”.

For CC(C)c1cccc(O)c1, which outcome is on record?
Its outcome is “inactive”.

Which outcome does the source give for CC(C)(C#N)c1cc(Cn2cncn2)cc(C(C)(C)C#N)c1 here?
Its outcome is “inactive”.

Which outcome does the source give for CCCCCCCCC here?
Its outcome is “inactive”.

How did the outcome turn out when C=CCOc1nc(OCC=C)nc(OCC=C)n1 was run?
The outcome was “inactive”.

For CC(=O)OCCC(C)CC(C)(C)C (centres undefined), which outcome is on record?
Its outcome is “inactive”.

With O=c1cc(-c2ccccc2)oc2cc(O)cc(O)c12 as the molecule, how does the outcome read?
The outcome was “inactive”.

With CCCCC(CC)COC(=O)/C=C\C(=O)OCC(CC)CCCC (centres undefined) as the molecule, how does the AC50 read?
The AC50 was 50 µM (active).

Which AC50 does the source give for C=CC(C)(O)CCC=C(C)CCC=C(C)C (centres undefined) here?
The AC50 was 50 µM (active).

target: Peroxisome proliferator-activated receptor gamma (Homo sapiens) (UniProt P37231); test: OT_PPARg_PPARgSRC1_0480: Odyssey Thera (OT) 8-hour Protein-Complementation Assay for Peroxisome Proliferator-activated Receptor Gamma / SRC-1 Co-activator (AID 2283387);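 note: nuclear to cytoplasmic split Venus YFP fluorescence ratio reporting PPARg SRC-1 interaction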
Sequence (P37231 whole entry, looked up, the tested form may be a part): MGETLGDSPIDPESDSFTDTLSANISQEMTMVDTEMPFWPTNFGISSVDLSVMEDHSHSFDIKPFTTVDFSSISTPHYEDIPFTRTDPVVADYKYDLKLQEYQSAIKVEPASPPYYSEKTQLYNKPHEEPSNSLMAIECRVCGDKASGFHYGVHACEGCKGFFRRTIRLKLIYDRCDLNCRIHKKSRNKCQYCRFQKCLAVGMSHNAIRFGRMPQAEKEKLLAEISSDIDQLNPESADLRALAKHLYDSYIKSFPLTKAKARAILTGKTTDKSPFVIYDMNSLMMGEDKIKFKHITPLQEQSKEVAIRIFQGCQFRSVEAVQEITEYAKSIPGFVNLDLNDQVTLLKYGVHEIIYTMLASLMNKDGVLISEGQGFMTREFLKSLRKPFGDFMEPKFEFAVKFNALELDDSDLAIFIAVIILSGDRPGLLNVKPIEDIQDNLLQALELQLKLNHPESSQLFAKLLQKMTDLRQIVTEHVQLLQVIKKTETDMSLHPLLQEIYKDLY
In short: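 Protein-fragment complementation of split Venus YFP reports PPARg/SRC-1 interaction in HEK293T (transfected 48 h before treatment), exposed 8 h. Readout: N/C fluorescence ratio at 488 nm from imaging, Draq5 for segmentation, positive fit relative to DMSO.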

How did the outcome turn out when CC1CC(OC(=O)c2ccccc2O)CC(C)(C)C1 (centres undefined) was run?
The outcome was “inactive”.

For CCCC1CCC(=O)O1 (centres undefined), which outcome is on record?
The outcome was “inactive”.

With CC(C)=CCCC(C)=CCCC(C)=CCO as the molecule, how does the outcome read?
Its outcome is “inactive”.

Which outcome does the source give for CCCCOCCOCCOCCOCCO here?
Its outcome is “inactive”.

How did the outcome turn out when CCCCCOC(=O)CCC was run?
Its outcome is “inactive”.

How did the outcome turn out when CSc1nc(NC2CC2)nc(NC(C)(C)C)n1 was run?
Its outcome is “inactive”.

How did the outcome turn out when C=O was run?
Its outcome is “inactive”.

With CC(C)=CCCC(C)CC=O (centres undefined) as the molecule, how does the outcome read?
Its outcome is “inactive”.

How did the outcome turn out when CCCC/C=C\CCCCCCCCCC=O was run?
The outcome was “inactive”.

With NCCCN1CCOCC1 as the molecule, how does the outcome read?
Its outcome is “inactive”.

For CC1COc2ccccc2N1C(=O)C(Cl)Cl (centres undefined), which outcome is on record?
The outcome was “inactive”.

Which outcome does the source give for C=CC[N+](C)(C)CC=C here?
The outcome was “inactive”.

With NCCNCCN as the molecule, how does the outcome read?
Its outcome is “inactive”.

For c1ccc(CCCc2ccccn2)cc1, which outcome is on record?
Its outcome is “inactive”.

For CC(C)c1cccc(O)c1, which outcome is on record?
The outcome was “inactive”.

CCCCCCCCCCCCCOS(=O)(=O)O was tested. Which outcome did it give?
The outcome was “inactive”.

How did the outcome turn out when CC(C)(C#N)c1cc(Cn2cncn2)cc(C(C)(C)C#N)c1 was run?
Its outcome is “inactive”.

Which outcome does the source give for O=Nc1ccc(Nc2ccccc2)cc1 here?
The outcome was “inactive”.

How did the outcome turn out when CCCCCCCCC was run?
Its outcome is “inactive”.

Which outcome does the source give for C=CCOc1nc(OCC=C)nc(OCC=C)n1 here?
The outcome was “inactive”.

For CC(=O)OCCC(C)CC(C)(C)C (centres undefined), which outcome is on record?
The outcome was “inactive”.

How did the outcome turn out when O=c1cc(-c2ccccc2)oc2cc(O)cc(O)c12 was run?
Its outcome is “inactive”.

With CCCCC(CC)COC(=O)/C=C\C(=O)OCC(CC)CCCC (centres undefined) as the molecule, how does the outcome read?
Its outcome is “inactive”.

O=C(Cl)c1cccc(C(=O)Cl)c1 was tested. Which outcome did it give?
The outcome was “inactive”.

CCCCC[Si](OCC)(OCC)OCC was tested. Which outcome did it give?
The outcome was “inactive”.

NCCCCCCN was tested. Which outcome did it give?
The outcome was “inactive”.

Which outcome does the source give for C=C(C)C(=O)O here?
The outcome was “inactive”.
